# In the supplement of paper PMC10105736:
# Values without a mark were called inactive.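 The calls were made as follows: active = MAPPIT score above the 99th percentile of random reference set scores in the same batch; inactive = at or below it.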
# Assays:
# Test in all cases: MAPPIT interaction score (arbitrary units); higher = stronger binary interaction signal, active = hit call of the paper
# Ilp6 = conditions: pair source set: RRS
# JMJD4 = conditions: MAPPIT configuration: N-N; pair source set: Curagen_low_conf
# Pdha = conditions: MAPPIT configuration: N-N; pair source set: Lit-BS-16
# Pih1D1 = conditions: MAPPIT configuration: N-N; pair source set: Finley_Y2H
# Sms = conditions: MAPPIT configuration: N-N
# Jheh2 = conditions: MAPPIT configuration: N-N; pair source set: Lit-BS-16
# Ing3 = conditions: MAPPIT configuration: N-N; pair source set: Curagen_low_conf
# JIL-1 = conditions: MAPPIT configuration: N-N; pair source set: Lit-BM-16
# TrxT = conditions: MAPPIT configuration: N-N; pair source set: screen_2
# 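Also: HEK293T cells with Epo stimulation, STAT-responsive firefly luciferase reporter, fold induction versus unstimulated cells divided by the larger fold induction of two negative controls lacking either bait or prey.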
binder,measurement,setting,value
Coprox (protein) MNALRHTISLVSLGTFQLVRRTRGPHARGFLLGTGLGLASFSAVTYAHSAEAVDPKVNGVQMNTSRFMAEPITDSKALLGDKENMRHRMEILIMEIQAEFCRALEAEENCGQKFKVDRWERPEGGGGITCVLQDGDVFEKAGVNISVVTGSLPPAAVQQMRARGKNLKEGASLPFFASGVSAVIHPRNPHVPTIHFNYRYFEVETAKGEKQWWFGGGTDLTPYYLCEKDASHFHQTLKSACDEHDPTYYPRFKKWCDDYFRIKHRNESRGIGGIFFDDIDSPNQEAAFNFVSSCARAVIPSYVPLVRKHKNREYGNNERQWQLLRRGRYVEFNLIYDRGTKFGLYTPGARYESILMSLPLHARWEYMHEPKSQSEEGKLMKVLKNPKDWV,MAPPIT interaction score,Ilp6; MAPPIT configuration: N-C,0.0185
same,MAPPIT interaction score,Ilp6; MAPPIT configuration: N-N,-0.101
Hsp60B (protein) MFRSCVPKAITSSRCFARMYSKDVRFGSGVRAMMIRGVDILADAVAVTMGPKGRSVIVERPWTSPKITKDGFTVARSIALKDQHMNLGAKLVQDVADNTNESAGDGTTTATVLARAIAKEGFNQITMGANPVEIRRGVMLAVDVVKDKLKEMSKAVETREEIQQVATLSANGDTEIGRLIGEATDKVGPRGTITVKDGKRLKDELNIIQGLRFDNGYVSPFFVNSSKGSKVEFANALVMISLKKITGLSQIVKGLEQSLRQRRPLIIIAEDISGEALNALVLNKLRLGLQVCAVKSPSYGHHRKELIGDISAATGATIFGDDINYSKMEEAKLEDLGQVGEAVISKDSTMLLQGKPKTGLLEMRIQQIQDELAEKQIKPEQRDRLRQRLSALTKGVAVLHIGGGSEVEVNEKKDRVVDALNATRAAIEEGIVPGGGTAFLRCIPYLQELKTESADLQKGVDIVCNALRMPCQTIAQNAGVDGPMVVAKVLNGSEDYGYDAMGDEYCRLVEKGIIDPTKVLRTAITDAAGVASLLSTTEVVITDSRNDDLLSKLSGAGGGMDDGLDMNMGGLEELAALSGLGGMGGMGGMGGMGGMGGMGGGFGGMGAGGGMSASASNDGPTAEEMNEMVKAIPGMEQVEVRDIDSGMM,MAPPIT interaction score,JMJD4,0.939
same,MAPPIT interaction score,Pdha,1.16
same,MAPPIT interaction score,Pih1D1,0.845
same,MAPPIT interaction score,Sms; pair source set: Finley_Y2H,1.94
same,MAPPIT interaction score,Sms; pair source set: Lit-BM-16,1.8
Srp68 (protein) MVVQEDNPNTGDVQEKTETAPVAEPSKIFTVEILHMIKDAQQQHGLRHGDFQRYRGYCSRRIRRLRKALKYPQGDKRHFKRRDVTIGQLTGKKADERFIHIPLICAERAWAYAMQLKQESNTEPRKRFHLVNKLRRACFYALQLQELCNTEAFDARTKLECEAYVAWMHGTLHFELQLWKTAGEHLKRAQVVYENLGKALPEDEQELYRAKVNEFTPNLRYCAYNISGGASGGKIDEILELRAQGVLENLDVLVSQTKTESSEGLQTIDWRGRKVTVRPEKVRLFLLSAQELDKSLAKTTKQDAKIELIERILMDCKDAIQAVRDEIKQDPKLRSLTTGQTVSGVQYLLAYLSYIRHSRTLQRNLCLVEQAKLNFYDPNLQSQQNVGDGKRVRPQDLARLYEIILQNVTEMQQINGLEDDATYQSEVENLAITFKAFRCYYIALTLIDIKKWKEAVALYERASNYATEALKGKSSPEFQLQEELKKVVSAIDGCKFSAHAYSVLEDDNSEESGTTTKSQKTTKPLYERLSLYKEDQSLHTKAPNVFKLTPDMEPIPCKPIFFDLAMTYVELPSLEGKLESPGKKGASITGFVKGFLGWGGGGNK,MAPPIT interaction score,Jheh2,-0.0601
HBS1 (protein) MSRHRIVRTMDYNDEYDGYDDIYGHSVEDEHCISPTDAQQWLYDRARGQQSISAFISKNKDIQEEEADEDEDEDAAFAKARRDSESFQMPQLDEIEQAKLSSCVDEVRSVVGDAVSERRIVETSMKFDYDMQKILDEILNEETNKSAKPAVNKMKAPAAPVLPKTVSKTVPTPPPKISLKEPRRGFEIPSPKVPSSPVVSGRNTPVDISAGDDISRSSATVFKVSKEQAVRNARQLYEKERADQKSHIHMIVIGHVDAGKSTLMGHLLYDTGNVSQRVMHKHEQESKKLGKQSFMYAWVLDETGEERARGITMDVGQSRIETKTKIVTLLDAPGHKDFIPNMISGATQADVALLVVDATRGEFESGFELGGQTREHAILVRSLGVNQLGVVINKLDTVGWSQDRFTEIVTKLKSFLKLAGFKDSDVSFTPCSGLTGENLTKKAQEPALTNWYSGRHLLDVIENFKIPERAIDRPLRMSVSDIYKGTGSGFCISGRVETGVLCLNDKVLVGASREQAQVKSLTMNEFPQTCVFAGDQVSVTLPALDINNVTVGCIISDPQTPIPVTTRFQARIIVFNVKVPITMGFPVLLHHQSLIEPAVVCKLTASIHKSTGEVVKKKPRCLGNNSCALVELETSRPICIERYADFKELGRVMLRVAGVTIAAGMVTKIR,MAPPIT interaction score,Ing3,0.0794
msl-2 (protein) MAQTAYLKVTRIAMRSASNLSKRRVEELNSGLGELRQLLSCVVCCQLLVDPYSPKGKRCQHNVCRLCLRGKKHLFPSCTQCEGCSDFKTYEENRMMAAQLLCYKTLCVHLLHSALFGELAGMRPQVARELVPRIKLPPKTTQEFIREGSNISDTFDIFLPQPDLPFLKDMPTSLPAETPPTSAVTTPELPYDHHLNISDIEAEAAATAEQGHFSPLPLLPTGSRMGMLSHAGQIVIATESSESGFMDQAWTDQVDLSGTVSVSKYTNSGNNFAVSYVMPTSATTKFDPQELQIGQVVQMADSTQLAVLAAVEETVETSTQLTVLSTTVEETVETSTQLEVLTSAEEPNEISDQLANLQVEESDEALVEETVEEAEGTSIPSEVVAEHMEEDQHLDVHTSQSPTQTEMEEAVEEHVATKTQLGHVQTELQDAESLQKDFEDAKAAAEEAKEKEKDLHAISAELQKEDSDEPTLKRKRTRTLKASQAAKIEPVPSEVKTKVQSGKGALRRIRGKDKEEKVKPPKPKCRCGISGSSNTLTTCRNSRCPCYKSYNSCAGCHCVCCKNPHKEDYVESDEDDDLEDFEMPKDVPEPMTQSEEPVVAEPRQEENSMAPPDSSAPISLVPLNNLQQSQHPLVLVQNEKGEYQGFNIFQGSKPLDPVTVGFTIRVQLQHTDGFGSLPQYAYIMPTIDPPNPPAPSLSPPPPPAPDREVIEPPAKKFRTSRTRRGRANFSALDTVDELVSGGSRSNSAAGDRSSATDNAHSLFEEIMSGSDDL,MAPPIT interaction score,JIL-1,0.418
same,MAPPIT interaction score,TrxT,0.135
